nsP2pro primary: Primary qHTS for inhibitors of NSP2Pro chikungunya virus (CHIKV); Potency, µM (doses to about 24.9 µM), most hits filed as inhibitors; hit rate 1.1% among 31,000; Polyprotein P1234 (Chikungunya virus (strain S27-African prototype)), Q8JUX6; FRET peptide cleavage, nsP2pro, fluorescence 1 h; note: nearly all actives have a fitted effect of over 60% in size
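Enzyme 150 nM, substrate 2.5 uM (both final); Tris-HCl 10 mM pH 8.0 + 0.01% Tween 20; cpd up to 25 uM, 7 pts; 15 min preinc., 1 h RT; fluorescence ex 525/em 598.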
nsP2 cell sec: Secondary cell base assay for inhibitors of NSP2Pro Chikungunya virus (CHIKV); hit rate 10% among 450; Potency, µM (titrated, usually from 51.1 µM), actives largely listed as inhibitors; cell-based CHIKV nsP2 protease reporter assay; AID 1964100, 2024; shares compounds with nsP2pro primary; note: nearly all actives have a fitted effect of over 70% in size
NSP2 full ctr: Selectivity profile for inhibitors of NSP2Pro chikungunya virus (CHIKV): Full length NSP2 enzyme counterscreen (CHIKV-NSP2); shares compounds with nsP2pro primary; Full-length CHIKV NSP2 protease enzymatic counterscreen; Potency, µM (highest dose often 50.7 µM), actives largely listed as inhibitors; hit rate 39% among 410; AID 1964101, 2024; note: nearly all actives have a fitted effect of over 65% in size
Furin counter: Selectivity profile for inhibitors of NSP2Pro chikungunya virus (CHIKV): Human furin counterscreen; shares compounds with nsP2pro primary; Recombinant human furin enzymatic counterscreen, fluorogenic substrate; Potency, µM (series often up to 50.6 µM), usual class: inhibitors; hit rate 6% among 410; AID 1964102, 2024
NS23 peptide cs: Selectivity profile for inhibitors of NSP2Pro chikungunya virus (CHIKV): Endogenous NS2/3 peptide Counterscreen | shares compounds with nsP2pro primary | Purified CHIKV nsP2 protease, endogenous NS2/3 peptide cleavage | Potency, µM (series often up to 51 µM), usual class: inhibitors | hit rate 34% among 410 | AID 1964103, 2024; note: nearly all actives have a fitted effect of over 55% in size
Papain cs: Selectivity profile for inhibitors of NSP2Pro chikungunya virus (CHIKV): Papain Counterscreen; AID 1964104, 2024; purified papain protease activity, enzymatic inhibition; hit rate 5% among 410; shares compounds with nsP2pro primary; Potency, µM (top dose mostly 51 µM), hits mostly inhibitors
Target sequence (P00784 whole entry, looked up): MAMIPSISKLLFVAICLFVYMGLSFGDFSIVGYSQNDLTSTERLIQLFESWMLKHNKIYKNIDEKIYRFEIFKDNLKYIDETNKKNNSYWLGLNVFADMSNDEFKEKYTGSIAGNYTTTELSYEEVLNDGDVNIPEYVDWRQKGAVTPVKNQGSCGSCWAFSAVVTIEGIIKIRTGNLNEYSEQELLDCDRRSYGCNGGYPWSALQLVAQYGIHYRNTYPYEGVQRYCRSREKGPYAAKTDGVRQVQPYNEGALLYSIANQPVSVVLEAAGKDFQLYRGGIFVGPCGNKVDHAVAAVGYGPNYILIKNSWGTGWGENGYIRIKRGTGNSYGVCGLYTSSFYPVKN
nsP2pro conf qHTS: Confirmatory qHTS for inhibitors of NSP2Pro chikungunya virus (CHIKV); shares compounds with nsP2pro primary; CHIKV nsP2 protease enzymatic activity, qHTS; Potency, µM (doses to about 25.5 µM), hits mostly inhibitors; hit rate 43% among 410; AID 1964105, 2024; note: nearly all actives have a fitted effect of over 75% in size
HCV NS3 4A cs: Selectivity profile for inhibitors of NSP2Pro chikungunya virus (CHIKV): NS34A-HCV Counterscreen | HCV NS3/4A protease biochemical counterscreen | hit rate 20% among 410 | Potency, µM (doses to about 50.9 µM), hits mostly inhibitors | shares compounds with nsP2pro primary | AID 1964106, 2024; note: nearly all actives have a fitted effect of over 55% in size
Large screens that a line does not name were inactive (follow-up assays come after a bar, where shown); ! = not confirmed by another sample. The entries come from a sample that favours hits as a whole. Calls come from the whole dose curve.

O=C(O)c1cc(Br)c(O)c2ncccc12	none
CC(CO[C@@H]1O[C@H](COC(=O)/C=C/c2ccc(O)c(O)c2)[C@@H](O)[C@H](O)[C@H]1O)C1(O)COC(=O)C1 (some centres not stated)	nsP2pro primary inconclusive | nsP2 cell sec inactive | NSP2 full ctr inactive | Furin counter inactive | NS23 peptide cs inactive | Papain cs inactive | nsP2pro conf qHTS inactive | HCV NS3 4A cs inactive
CC1=Nc2cc(C(=O)NCCCN(C)C)ccc2Sc2ccc(F)cc21	none
CC1=C(C(=O)Nc2ccon2)C2(CCCC2)N=C(Nc2nc3ccccc3o2)N1	none
C[C@@H]1CC[C@]2(C)C3(C)CC[C@@]2(OC3=O)[C@@]12C[C@H](c1ccoc1)OC2=O	nsP2pro primary 2.4µM | nsP2 cell sec inactive | NSP2 full ctr 7.2µM | Furin counter inactive | NS23 peptide cs inconclusive | Papain cs inactive | nsP2pro conf qHTS 2.2µM | HCV NS3 4A cs 1.8µM
CCN1Cc2ccccc2NC(=O)C12CCNC2 (configuration not stated)	nsP2pro primary 8.91µM | nsP2 cell sec inconclusive | NSP2 full ctr 6.43µM | Furin counter inactive | NS23 peptide cs 14.4µM | Papain cs inactive | nsP2pro conf qHTS 8.85µM | HCV NS3 4A cs 3.62µM
CC(C)(C)c1cccc(NC(=O)Nc2nnc(-c3ccncc3)s2)c1	none
C/C(=C\CC/C(C)=C/CC[C@]1(C)CCc2cc(O)cc(C)c2O1)CC/C=C(\C)C(=O)O	none
CC(=O)c1c(C)oc2c1cc(NS(=O)(=O)c1c(C)cc(C)cc1C)c1ccccc12	none
COc1cccc2sc(N(Cc3cccnc3)C(=O)C3COc4ccccc4O3)nc12 (configuration not stated)	none
O=C(NC1CCNCC1)[C@@H]1CC[C@@H]2CN1C(=O)N2OS(=O)(=O)O	none
O=C(Nc1ccc(N2CCC(N3CCCCC3)CC2)c(C(=O)O)c1)c1ccccc1	nsP2pro primary 10.7µM | nsP2 cell sec inactive | NSP2 full ctr 2.91µM | Furin counter inconclusive | NS23 peptide cs 9.19µM | Papain cs inactive | nsP2pro conf qHTS 6.34µM | HCV NS3 4A cs 1.83µM
O=C(CCc1cc2n(n1)CCCN(C(=O)CCc1ccsc1)C2)NC1CC1	none
O[C@@H]1C[C@@H](c2nc(Cc3ccc(F)cc3Cl)no2)N(Cc2ccc(OC(F)(F)F)cc2)C1	none
COc1ccc(C(=O)N2CCOC3(CCN(C(=O)CCN)CC3)C2)cc1	none
Cc1cc(C(=O)N2CCc3ncnc(N4CCOCC4)c3CC2)n(C)n1	none
O=C(O)c1ccc(N2C(=O)/C(=C/c3ccc(-c4ccc([N+](=O)[O-])cc4)o3)C=C2c2ccccc2)cc1	nsP2pro primary 7.9µM | nsP2 cell sec inactive | NSP2 full ctr inconclusive | Furin counter inactive | NS23 peptide cs inactive | Papain cs 18µM | nsP2pro conf qHTS inactive | HCV NS3 4A cs inactive
C[N+](C)(C)CC(O)CC(=O)O (configuration not stated)	none
CCCCCOc1ccc(-c2ccc(-c3ccc(C(=O)NC4CC(O)C(O)NC(=O)C5C(O)C(C)CN5C(=O)C(C(C)O)NC(=O)C(C(O)C(O)c5ccc(O)cc5)NC(=O)C5CC(O)CN5C(=O)C(C(C)O)NC4=O)cc3)cc2)cc1 (configuration not stated)	none
Cc1cc(-c2ccc(/C=C3\SC(=Nc4ccc(Cl)c(C(=O)O)c4)NC3=O)o2)c([N+](=O)[O-])cc1C	none
COc1ccc(-c2noc(CC(=O)O)c2-c2ccc(OC)cc2)cc1	none
CCN(CC)CCNc1ccc2ncn3c4ccc(O)cc4c(=O)c1c23	none
Cc1cc(C)nc(NC(=S)N2CCN(c3ccc(Cl)cc3[N+](=O)[O-])CC2)c1	none
C#CCOc1cc(C2=Nn3c(nnc3-c3cccc(OCC(C)=O)c3)SC2)ccc1OC	none
Cc1ncc(CNC(=O)N(CCCl)N=O)c(N)n1	none
CC(C)(C)OC(=O)N1CCN(c2ccc(NCc3coc(-c4ccc(C#N)cc4)c3)cc2)CC1	nsP2pro primary 10µM | nsP2 cell sec inconclusive | NSP2 full ctr inactive | Furin counter inactive | NS23 peptide cs inactive | Papain cs inactive | nsP2pro conf qHTS inactive | HCV NS3 4A cs inconclusive
O=C(O)c1ccc(-n2cccc2/C=C2\SC(=O)N(Cc3ccc(Br)cc3)C2=O)cc1	none
CC(C)(C)OC(=O)N1CCN(c2ccc(NCc3ccc(-c4ccc(C(C)(C)C)cc4)o3)cc2)CC1	none
COc1cccc(C(=O)Nc2ccc(-c3ccc(OC)nn3)cc2)c1	none
O=c1ccc2ccc3occc3c2o1	none
C/C(=C(\CCOP(=O)(O)O)SC(=O)c1ccccc1)N(C=O)Cc1cnc(C)nc1N	none
CN1CCC[C@@H]1Cc1c[nH]c2ccc(CCS(=O)(=O)c3ccccc3)cc12	none
O=c1c2ccccc2nc2sc(Nc3cccc(N4CCN5CCCCC5C4)c3)nn12 (configuration not stated)	none
O=C(O)c1ccc(OCCCOc2ccc(C(=O)O)cc2)cc1	none
CC1=C(C(=O)O)N2C(=O)[C@@H](NC(=O)[C@H](N)c3ccccc3)[C@H]2SC1	nsP2pro primary 0.31µM | nsP2 cell sec inactive | NSP2 full ctr inactive | Furin counter inactive | NS23 peptide cs inactive | Papain cs inactive | nsP2pro conf qHTS inactive | HCV NS3 4A cs inactive
CC(=O)OC1CCC2(C)C(=CCC3C2CCC2(C)C(c4cccnc4)=CCC32)C1 (configuration not stated)	none
CC1=C(C(=O)O)N2C(=O)[C@@H](NC(=O)[C@H](N)c3ccc(O)cc3)[C@H]2SC1	none
CCC(=C(c1ccc(OCCN2CCCC2)cc1)c1ccc(OCCN2CCCC2)cc1)c1ccccc1	none
Cc1ccc(NS(=O)(=O)c2ccc3c(c2)CCC(=O)N3C)cc1Cl	none
O=C1Cc2cc(S(=O)(=O)N3CCN(c4ccc(CO)cc4)CC3)ccc2N1	none
Cc1ccc(CNc2ncnc3ccc(-c4ccc(CO)o4)cc23)o1	nsP2pro primary inconclusive | nsP2 cell sec inactive | NSP2 full ctr inactive | Furin counter inactive | NS23 peptide cs inactive | Papain cs inactive | nsP2pro conf qHTS inactive | HCV NS3 4A cs inactive
CC(C)(C)OC(=O)N1CCN(c2ccc(NCc3cc(-c4ccc(C#N)cc4)co3)cc2)CC1	none
C=C1C(=O)O[C@@H]2C3=C(C)CCC[C@]3(C)CC[C@@]12O	nsP2pro primary 3.13µM | nsP2 cell sec inconclusive | NSP2 full ctr inconclusive | Furin counter inactive | NS23 peptide cs 18.3µM | Papain cs inactive | nsP2pro conf qHTS inconclusive | HCV NS3 4A cs inactive
Cc1nn(-c2ccc(F)cc2)c(-n2cccc2)c1C(=O)N1CCCCC1C (configuration not stated)	none

Source: PubChem
